# Measurements as given in PubChem BioAssay (NCI).
# About 79,000 compounds went through this panel and 15% of them were active in at least one assay; those are over-represented in the sample as a whole. Activity calls are given as the source filed them. No stated cut-off is given here; in the data, active means growth inhibition above about 70%; inactive means the rest.
# Test: NCI Yeast Anticancer Drug Screen. Data for the rad50 strain (AID 155);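 further: 0% = growth of vehicle-only cultures of the same strain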
# Conditions: S. cerevisiae rad50 strain growth inhibition; at 50.0 µM; hits give high values
# Outline: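 Genetically altered yeast (DNA repair pathway); compound treatment; growth inhibition vs vehicle ctrl.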
row,SMILES,growth inhibition
1,CC(C)(N=NC(C)(C)C(=O)NCCO)C(=O)NCCO,-6.15% (inactive)
2,COc1ccc(OC)c(/C=C/c2ccc(NC(=O)C(Cl)(Cl)Cl)cc2)c1,-11.1% (inactive)
3,NC1=C(O)C(=O)C(c2ccccc2)O1 (centres undefined),-29.2% (inactive)
4,O=C(O)C(=O)Cc1ccccc1,11.2% (inactive)
5,Br/C=C\Br,-2.85% (inactive)
6,COc1ccc2c(c1O)-c1c(OC)c(OC)cc3c1[C@H](C2)[N+](C)(C)CC3,-9% (inactive)
7,Cc1ccccc1N(C(=O)C(=O)O)c1ccccc1C,1.35% (inactive)
8,CC(C)(C)NC(=O)NCc1ccccc1Cl,2.9% (inactive)
9,c1csc(-c2nccc3ccccc23)c1,1.6% (inactive)
10,CC(/C=N\NC(=S)SCc1ccccc1)=N/N=C(N)N,52.4% (inactive)
11,O=C(O)COc1cc(-c2ccccc2)nc2ccc(F)cc12,-3% (inactive)
12,C/C(=C/C(C)O)c1ccccc1 (centres undefined),-13.6% (inactive)
13,CC1(C)N=C(N)N=C(N)N1CCCCc1ccccc1,-23.7% (inactive)
14,ClCCCCCCCCCCl,28.6% (inactive)
15,COc1cccc(/C=N/N(C)c2c([N+](=O)[O-])cc(C(F)(F)F)cc2[N+](=O)[O-])c1O,-1.3% (inactive)
16,NC(CCCOS(=O)(=O)O)Cc1ccc2ccccc2c1 (centres undefined),-10.6% (inactive)
17,O=C(NNC(=O)c1ccc(Cl)cc1Cl)c1ccccc1,-13.8% (inactive)
18,O=C(OCC1OC(OCc2ccccc2)C(OC(=O)c2ccccc2)C1OC(=O)c1ccccc1)c1ccccc1 (centres undefined),-10.2% (inactive)
19,CN(CC#N)CC#N,19% (inactive)
